Laboratory results taken from PubChem BioAssay.
Values without a mark were called inactive. Activity calls are given as the source filed them. Unless noted, no stated cut-off is given here; in the data, active means inhibition above about 42%; inactive means the rest.

Experiments:
[1] = StAR promoter reporter inhibitors, counter-screen for LRH-1 inverse agonist project, cell-based, luminescence, high throughput (AID 651611; in the data active means inhibition above about 28%); details: StAR promoter luciferase reporter counterscreen, at 3.6 µM, active compounds read high
[2] = target: Nuclear receptor subfamily 5 group A member 2 (Homo sapiens) (UniProt O00482); assay: LRH-1 (NR5A2) inverse agonists, retest, confirmation, cell-based, luminescence (AID 651613); details: cell-based LRH-1 luciferase reporter, inverse agonism; at 3.6 µM; active compounds read high;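 further: HEK293T cells co-transfected with LRH-1 and StAR promoter luciferase reporter; 0% = vehicle wells and 100% = parental cells lacking receptor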
Nuclear receptor subfamily 5 group A member 2 (Homo sapiens), sequence (O00482 whole entry, looked up): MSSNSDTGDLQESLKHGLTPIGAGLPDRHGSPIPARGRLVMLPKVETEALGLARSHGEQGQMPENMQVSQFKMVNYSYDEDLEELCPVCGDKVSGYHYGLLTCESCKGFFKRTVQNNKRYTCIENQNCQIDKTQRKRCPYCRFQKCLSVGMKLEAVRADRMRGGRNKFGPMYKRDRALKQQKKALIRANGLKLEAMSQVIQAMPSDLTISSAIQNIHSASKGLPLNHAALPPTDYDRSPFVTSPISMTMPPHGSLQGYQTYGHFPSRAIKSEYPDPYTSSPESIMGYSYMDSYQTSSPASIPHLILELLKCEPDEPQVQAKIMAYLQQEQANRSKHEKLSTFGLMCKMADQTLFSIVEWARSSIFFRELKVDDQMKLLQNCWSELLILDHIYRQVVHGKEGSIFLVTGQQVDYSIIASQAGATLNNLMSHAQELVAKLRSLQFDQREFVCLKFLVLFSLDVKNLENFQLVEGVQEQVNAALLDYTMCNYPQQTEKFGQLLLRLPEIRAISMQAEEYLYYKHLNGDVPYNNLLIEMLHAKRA

[3] = target: Steroidogenic factor 1 (Homo sapiens) (UniProt Q13285); assay: SF1 (NR5A1) inverse agonists, counter-screen for LRH-1 inverse agonist project, cell-based, luminescence, high throughput (AID 651614; in the data active means inhibition above about 44%;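 further: cells cotransfected with StAR promoter reporter and SF1 expression vector; 0% = vehicle on cells with receptor and 100% = vehicle on cells lacking receptor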); details: cell-based SF1 luciferase reporter, at 3.6 µM, active compounds read high
Steroidogenic factor 1 (Homo sapiens), sequence (Q13285 whole entry, looked up, the tested form may be a part): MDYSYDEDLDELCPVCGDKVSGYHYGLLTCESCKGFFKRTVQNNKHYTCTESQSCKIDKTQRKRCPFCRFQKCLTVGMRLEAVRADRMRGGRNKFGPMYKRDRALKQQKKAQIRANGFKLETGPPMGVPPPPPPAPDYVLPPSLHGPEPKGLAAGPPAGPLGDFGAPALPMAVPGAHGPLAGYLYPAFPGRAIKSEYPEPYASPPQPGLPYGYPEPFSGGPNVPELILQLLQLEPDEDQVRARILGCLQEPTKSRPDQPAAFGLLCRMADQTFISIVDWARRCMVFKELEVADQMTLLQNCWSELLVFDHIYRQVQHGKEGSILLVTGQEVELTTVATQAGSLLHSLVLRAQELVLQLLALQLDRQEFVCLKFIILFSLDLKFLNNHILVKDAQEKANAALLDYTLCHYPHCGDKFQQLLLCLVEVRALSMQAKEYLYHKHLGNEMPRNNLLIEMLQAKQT

[4] = VP16 transactivation reporter inhibitors, counter-screen for LRH-1 inverse agonist project, cell-based, luminescence, high throughput (AID 651615; in the data active means inhibition above about 33%); details: Gal4-VP16 luciferase reporter cells, at 3.6 µM, active compounds read high

Compound	inhibition [1]	inhibition [2]	inhibition [3]	inhibition [4]
Nc1nc(-c2ccccc2)c(CCCOc2ccc(NC(=O)CBr)cc2)c(=O)[nH]1	15.7%	61.6% (active)	48.9% (active)	-15.6%
CC(=O)c1ccc(NC(=S)Nc2cccc3cnccc23)cc1	3.88%	5.22%	4.69%	7.24%
O=C(CSc1nnc(Cc2cccs2)n1Cc1ccco1)Nc1ccc(Cl)cc1Cl	9.49%	51.8% (active)	47.5% (active)	19.1%
Cc1cc(O)c(/C=N/Nc2cccc(Cl)c2)c(=O)o1	-0.11%	44.5% (active)	24.6%	56% (active)
CC(C)C(=O)N1CCN(c2ccccc2NC(=O)c2ccc([N+](=O)[O-])o2)CC1	10.9%	59.1% (active)	42.2%	25%
O=C(Nc1cccc([N+](=O)[O-])c1)c1ccc([N+](=O)[O-])o1	24%	64.7% (active)	70.5% (active)	-20.3%
Cc1cc(OCC(=O)NCc2cccnc2)c2c(C)c(C)c(=O)oc2c1	9.8%	61.8% (active)	50.5% (active)	-8.94%
CCn1c(SCC(=O)Nc2ccc(Cl)cc2)nnc1C1CC1	14%	50.6% (active)	50% (active)	6.77%
COc1ccc(NC(=O)CSc2nc3nc(C)cc(C)c3c(=O)[nH]2)cc1	3.79%	43.6% (active)	48.5% (active)	-2.26%
CCOc1cc(/C=N/n2nnnc2N)ccc1OCc1c(C)no[n+]1[O-]	12.5%	53.2% (active)	56.4% (active)	-7.92%
COCCSc1ccccc1C(=O)NCc1ccc2c(c1)OCO2	6.49%	39.5%	48.9% (active)	2.27%
O=C1/C(=C/c2ccccc2)CN(C(=O)CCN2CCOCC2)C/C1=C\c1ccccc1	21.9%	44.3% (active)	56.7% (active)	55.2% (active)
CCOC(=O)c1cnc(-n2nc(C)cc2C)nc1NC1CCCC1	0.01%	56.9% (active)	52.4% (active)	9.25%
Cc1c(C(=O)N(Cc2ccc(F)cc2)C2CCS(=O)(=O)C2)oc2ccccc12 (stereo not given)	36.8% (active)	8.94%	31.4%	-5.18%
CCC(=O)N1CCN(c2ccc(NC(=O)c3ccc([N+](=O)[O-])o3)cc2)CC1	17.6%	78% (active)	68.4% (active)	-25%
CC(=O)N1CCc2c(sc(NC(=O)Cc3ccc(F)cc3)c2C#N)C1	21.4%	65.3% (active)	57.6% (active)	-35.5%
O=C(Cc1ccc(Cl)cc1Cl)Nc1ccncc1	16.2%	76.1% (active)	72.9% (active)	48.6% (active)
O=[N+]([O-])c1cccc(-c2ccc3nnc(SCc4cccnc4)n3n2)c1	3.6%	62.1% (active)	62% (active)	19.4%
CCOc1ccc(NC(=O)CSc2nncc(=O)[nH]2)cc1	8.36%	63% (active)	57.7% (active)	-11.2%
Cc1sc(NC(=O)C(C)C)c(C(=O)Nc2ccccc2)c1C	13.2%	50.2% (active)	45.9% (active)	-9.75%
CC(=O)Nc1ccc(C2=CC(=O)CC(C)(C)C2)cc1	15.2%	60.2% (active)	55.8% (active)	-10.9%
COc1ccc2c(c1)CCN(C(=O)CCl)C2C1C(=O)CCCC1=O (stereo not given)	10.2%	59% (active)	54.4% (active)	-6.95%
CN1CCN(C2=C(Cl)C(=O)N(c3ccc(Cl)c(Cl)c3)C2=O)CC1	11.1%	39.3%	41.6%	-5.07%
CCCCNc1cc(C)nc(NCc2ccccc2)n1	35.5% (active)	57.6% (active)	68.8% (active)	50.8% (active)
NS(=O)(=O)c1ccc(O)c(NC(=O)c2ccc([N+](=O)[O-])o2)c1	13.8%	67.2% (active)	61.2% (active)	2.28%
